Measurements from PubChem BioAssay (NCI).
About 83,000 compounds went through this panel and 20% of them were active in at least one assay; those are over-represented in the sample as a whole.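 For each line, cells grew in 96-well plates with the test compound present at a single concentration for 48 hours.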 Calls of active or inactive are those of the source. How the source made its calls: active means growth percent below 10; inactive means the rest.

Legend:
Assay in all cases: NCI-60 one-dose screen, 48 h (100 = growth as untreated, 0 = no growth, -100 = all killed)
Conditions in all cases: 10 µM unless noted
SR leukemia = system: SR leukemia
RPMI-8226 leukemia = system: RPMI-8226 leukemia
OVCAR-8 ovarian = system: OVCAR-8 ovarian
OVCAR-4 ovarian = system: OVCAR-4 ovarian
SK-OV-3 ovarian = system: SK-OV-3 ovarian
IGROV1 ovarian = system: IGROV1 ovarian
OVCAR-3 ovarian = system: OVCAR-3 ovarian
HS 578T breast = system: HS 578T breast
NCI/ADR-RES ovarian = system: NCI/ADR-RES ovarian
T-47D breast = system: T-47D breast
BT-549 breast = system: BT-549 breast
MDA-MB-435 melanoma = system: MDA-MB-435 melanoma
SW-620 colon = system: SW-620 colon
MCF7 breast = system: MCF7 breast
HCT-116 colon = system: HCT-116 colon
HCC-2998 colon = system: HCC-2998 colon
KM12 colon = system: KM12 colon
OVCAR-5 ovarian = system: OVCAR-5 ovarian

Measured: growth

C=C1c2c(Cl)ccc(O)c2C(O)=C2C(=O)[C@]3(O)C(O)=C(C(N)=O)C(=O)[C@@H](N(C)C)[C@@H]3[C@@H](O)[C@H]12
inactive: RPMI-8226 leukemia 13.2% | OVCAR-4 ovarian 23.7% | SK-OV-3 ovarian 11.2% | NCI/ADR-RES ovarian 61.2% | T-47D breast 21.8% | MDA-MB-435 melanoma 12.7% | SW-620 colon 16.4% | MCF7 breast 29.8%
active: SR leukemia -8.97% | OVCAR-8 ovarian 9.79% | IGROV1 ovarian -2.89% | OVCAR-3 ovarian -16.2% | HS 578T breast 5.86% | BT-549 breast -19.7% | HCT-116 colon 2.75% | HCC-2998 colon 8.18% | KM12 colon 1.27%

COc1ccc2c(c1)/C(=C/c1c(-c3cc(OC)c(OC)c(OC)c3Br)nc3sccn13)C(=O)N2
inactive: SR leukemia 95.1% | RPMI-8226 leukemia 85.9% | OVCAR-8 ovarian 99.6% | OVCAR-5 ovarian 105% | OVCAR-4 ovarian 100% | SK-OV-3 ovarian 96.6% | IGROV1 ovarian 45.7% | HS 578T breast 83.2% | NCI/ADR-RES ovarian 92.2% | MDA-MB-435 melanoma 93.2% | SW-620 colon 94.4% | MCF7 breast 85% | HCT-116 colon 87.7% | HCC-2998 colon 134% | KM12 colon 94.6%

CCC1S/C(=N\N=C(/C)c2cc3ccccc3o2)N(c2ccccc2)C1=O (stereo not drawn)
inactive: SR leukemia 15% | RPMI-8226 leukemia 65.4% | OVCAR-8 ovarian 105% | OVCAR-5 ovarian 106% | OVCAR-4 ovarian 95.1% | SK-OV-3 ovarian 116% | HS 578T breast 98.7% | NCI/ADR-RES ovarian 89% | T-47D breast 85.1% | BT-549 breast 234% | MDA-MB-435 melanoma 107% | SW-620 colon 106% | MCF7 breast 162% | HCT-116 colon 80.8% | HCC-2998 colon 113% | KM12 colon 114%
active: IGROV1 ovarian -12.9%

CC(Cc1cccc(C(F)(F)F)c1)NCCOC(=O)c1ccccc1 (stereo not drawn)
inactive: SR leukemia 92.4% | RPMI-8226 leukemia 116% | OVCAR-8 ovarian 110% | OVCAR-4 ovarian 110% | SK-OV-3 ovarian 106% | IGROV1 ovarian 105% | OVCAR-3 ovarian 115% | HS 578T breast 101% | NCI/ADR-RES ovarian 92.9% | T-47D breast 105% | BT-549 breast 109% | MDA-MB-435 melanoma 102% | SW-620 colon 103% | MCF7 breast 106% | HCT-116 colon 100% | HCC-2998 colon 109% | KM12 colon 114%

C[C@@H]1CC2C3C[C@H](F)C4=CC(=O)C=C[C@]4(C)[C@@]3(F)[C@@H](O)C[C@]2(C)[C@@]1(O)C(=O)CO (stereo partly drawn)
inactive: SR leukemia 99% | RPMI-8226 leukemia 64.8% | OVCAR-8 ovarian 82.1% | OVCAR-4 ovarian 113% | SK-OV-3 ovarian 65.6% | IGROV1 ovarian 99.8% | OVCAR-3 ovarian 113% | HS 578T breast 112% | NCI/ADR-RES ovarian 83.1% | T-47D breast 100% | BT-549 breast 81.2% | MDA-MB-435 melanoma 93.3% | SW-620 colon 105% | MCF7 breast 93.9% | HCT-116 colon 101% | HCC-2998 colon 98.8% | KM12 colon 97.4%

O=C1C(SCCO)=C(SCCO)C(=O)N1c1ccc(-c2ccccc2)cc1
inactive: OVCAR-5 ovarian 102% | OVCAR-4 ovarian 10.3% | SK-OV-3 ovarian 106% | NCI/ADR-RES ovarian 104% | T-47D breast 24% | MDA-MB-435 melanoma 92.2% | MCF7 breast 80.5% | HCT-116 colon 13.7% | HCC-2998 colon 79.8% | KM12 colon 83.4%
active: SR leukemia -47.6% | RPMI-8226 leukemia -14% | OVCAR-8 ovarian 3.35% | OVCAR-3 ovarian -92% | HS 578T breast -50.7% | SW-620 colon -66.9%

CN1CCN(C(=O)/C=C/c2ccc([N+](=O)[O-])o2)CC1
inactive: SR leukemia 53.6% | RPMI-8226 leukemia 82.3% | OVCAR-8 ovarian 77.4% | OVCAR-5 ovarian 127% | OVCAR-4 ovarian 76.3% | SK-OV-3 ovarian 100% | OVCAR-3 ovarian 92% | HS 578T breast 69.2% | NCI/ADR-RES ovarian 99.7% | BT-549 breast 105% | MDA-MB-435 melanoma 72.7% | SW-620 colon 82% | MCF7 breast 68.7% | HCT-116 colon 81.6% | KM12 colon 83.9%

CN1CCN(CC(O)COc2c(Br)c(Br)c(Br)c3c2OC(C)(C)C3)CC1 (stereo not drawn)
active: SR leukemia -26.4% | RPMI-8226 leukemia -11.3% | IGROV1 ovarian -66.9%
inactive: OVCAR-8 ovarian 91.1% | OVCAR-5 ovarian 78.9% | OVCAR-4 ovarian 82.3% | SK-OV-3 ovarian 109% | NCI/ADR-RES ovarian 64.5% | T-47D breast 81.3% | BT-549 breast 78.4% | MDA-MB-435 melanoma 18.7% | SW-620 colon 47.3% | MCF7 breast 59.5% | HCT-116 colon 20.7% | HCC-2998 colon 12.4% | KM12 colon 57.2%

COc1ccc(C2=NN(C(=O)COc3ccc(Cl)cc3)C(O)(c3cc(F)c(Cl)cc3Cl)C2)cc1 (stereo not drawn)
inactive: SR leukemia 17% | RPMI-8226 leukemia 80.9% | OVCAR-8 ovarian 91% | OVCAR-5 ovarian 96.6% | OVCAR-4 ovarian 98.8% | SK-OV-3 ovarian 94.6% | IGROV1 ovarian 60.4% | HS 578T breast 102% | NCI/ADR-RES ovarian 99% | T-47D breast 95.3% | MDA-MB-435 melanoma 91.7% | SW-620 colon 100% | MCF7 breast 96.3% | HCT-116 colon 86.4% | HCC-2998 colon 104% | KM12 colon 89.1%

CCOC(=O)NNc1nncc2ccccc12
inactive: SR leukemia 93.3% | RPMI-8226 leukemia 105% | OVCAR-8 ovarian 98.2% | OVCAR-4 ovarian 116% | SK-OV-3 ovarian 101% | IGROV1 ovarian 106% | OVCAR-3 ovarian 121% | HS 578T breast 98.9% | NCI/ADR-RES ovarian 103% | T-47D breast 94.8% | BT-549 breast 113% | MDA-MB-435 melanoma 100% | SW-620 colon 104% | MCF7 breast 105% | HCT-116 colon 106% | HCC-2998 colon 103% | KM12 colon 101%

O=C(O)c1cc2ccccc2cc1Nc1ccccc1
inactive: SR leukemia 97.8% | RPMI-8226 leukemia 78.4% | OVCAR-8 ovarian 100% | OVCAR-5 ovarian 90.8% | OVCAR-4 ovarian 97.5% | SK-OV-3 ovarian 106% | OVCAR-3 ovarian 108% | HS 578T breast 121% | NCI/ADR-RES ovarian 93% | T-47D breast 89.3% | BT-549 breast 113% | MDA-MB-435 melanoma 103% | SW-620 colon 105% | MCF7 breast 76.2% | HCT-116 colon 89.7% | HCC-2998 colon 99.1% | KM12 colon 109%

COC(=O)Nc1nc2ccc(Sc3ccccc3)cc2[nH]1
inactive: SR leukemia 14.5% | RPMI-8226 leukemia 42.1% | OVCAR-4 ovarian 49.4% | SK-OV-3 ovarian 13.5% | IGROV1 ovarian 30.4% | HS 578T breast 30.3% | T-47D breast 60.8% | BT-549 breast 49.5% | SW-620 colon 18.6% | MCF7 breast 21.4% | HCT-116 colon 15%
active: OVCAR-8 ovarian 9.03% | OVCAR-3 ovarian -78.1% | NCI/ADR-RES ovarian -30.1% | MDA-MB-435 melanoma -45.2% | HCC-2998 colon 0.2% | KM12 colon 3.07%

CCCCCCCCCCCC(=O)OCCNC(=O)C[n+]1ccccc1
inactive: SR leukemia 104% | RPMI-8226 leukemia 100% | OVCAR-8 ovarian 97.4% | OVCAR-5 ovarian 113% | OVCAR-4 ovarian 105% | SK-OV-3 ovarian 96.7% | OVCAR-3 ovarian 115% | HS 578T breast 139% | NCI/ADR-RES ovarian 113% | T-47D breast 95.3% | MCF7 breast 97.9% | HCT-116 colon 103% | HCC-2998 colon 111% | KM12 colon 110%

N#Cc1c(N)nc2c(c1N)C(c1ccc(Cl)cc1)C1=C(CCCC1=O)N2c1sc2c(c1C#N)CCCC2 (stereo not drawn)
inactive: SR leukemia 41.8% | RPMI-8226 leukemia 75.5% | OVCAR-8 ovarian 84.4% | OVCAR-5 ovarian 74.8% | OVCAR-4 ovarian 89.9% | SK-OV-3 ovarian 89.1% | IGROV1 ovarian 89.6% | NCI/ADR-RES ovarian 81.1% | T-47D breast 96.8% | BT-549 breast 96.1% | MDA-MB-435 melanoma 112% | SW-620 colon 107% | MCF7 breast 99.7% | HCT-116 colon 70.8% | HCC-2998 colon 90.3% | KM12 colon 89.7%

O=C(NC(=S)Nc1ccc(Cl)cc1)c1ccccc1
inactive: SR leukemia 67.9% | RPMI-8226 leukemia 95.3% | OVCAR-8 ovarian 102% | OVCAR-5 ovarian 84.8% | OVCAR-4 ovarian 85.6% | SK-OV-3 ovarian 115% | OVCAR-3 ovarian 125% | HS 578T breast 127% | NCI/ADR-RES ovarian 104% | T-47D breast 105% | BT-549 breast 131% | MDA-MB-435 melanoma 96.9% | SW-620 colon 109% | MCF7 breast 59.2% | HCT-116 colon 92.5% | HCC-2998 colon 106% | KM12 colon 124%

COc1cccc(C2CC(c3cc(OC)c(OC)c(OC)c3)=NN2)c1 (stereo not drawn)
active: SR leukemia 9.95%
inactive: RPMI-8226 leukemia 56.9% | OVCAR-8 ovarian 92.9% | OVCAR-5 ovarian 98.8% | OVCAR-4 ovarian 85.5% | SK-OV-3 ovarian 89.9% | IGROV1 ovarian 99.4% | HS 578T breast 111% | NCI/ADR-RES ovarian 63.4% | BT-549 breast 93.6% | MDA-MB-435 melanoma 11.9% | MCF7 breast 51.5% | HCT-116 colon 66.5% | HCC-2998 colon 83.2% | KM12 colon 54.7%

Cc1nssc1=S
active: IGROV1 ovarian -13.5%
inactive: SR leukemia 97.6% | RPMI-8226 leukemia 97% | OVCAR-8 ovarian 97.9% | OVCAR-5 ovarian 94.6% | OVCAR-4 ovarian 109% | SK-OV-3 ovarian 110% | HS 578T breast 98.3% | NCI/ADR-RES ovarian 96.6% | T-47D breast 105% | BT-549 breast 110% | MDA-MB-435 melanoma 104% | SW-620 colon 103% | MCF7 breast 93.7% | HCT-116 colon 96.9% | HCC-2998 colon 108% | KM12 colon 108%

Oc1ccc(Cl)cc1Sc1cc(Cl)ccc1O
inactive: SR leukemia 90.4% | RPMI-8226 leukemia 86.3% | OVCAR-8 ovarian 90.8% | OVCAR-5 ovarian 100% | OVCAR-4 ovarian 70.2% | SK-OV-3 ovarian 106% | OVCAR-3 ovarian 77% | HS 578T breast 108% | NCI/ADR-RES ovarian 101% | T-47D breast 75.8% | SW-620 colon 103% | MCF7 breast 91.3% | HCT-116 colon 86.9% | HCC-2998 colon 106% | KM12 colon 106%

COc1cc(NS(=O)(=O)c2ccc(N)cc2)ncn1
inactive: SR leukemia 97.2% | RPMI-8226 leukemia 109% | OVCAR-8 ovarian 102% | OVCAR-4 ovarian 114% | SK-OV-3 ovarian 107% | IGROV1 ovarian 118% | OVCAR-3 ovarian 115% | HS 578T breast 105% | NCI/ADR-RES ovarian 103% | T-47D breast 103% | BT-549 breast 107% | MDA-MB-435 melanoma 99.8% | SW-620 colon 108% | MCF7 breast 94.7% | HCT-116 colon 103% | HCC-2998 colon 109% | KM12 colon 104%
